Here are results for 9 molecules from PubChem BioAssay.

Experiment [1] in a line: reducers of endogenous Her2 protein level, primary screen, SKBR3 breast tumor cells, AlphaScreen, ATP viability (AID 461;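 active means Her2 level under about 52% in both replicate screens, with viability over 70% of control, limit read from the data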;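 on Her2 level: lower value means less Her2 protein in the cells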;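 on viability: percent of carrier control wells set as 100% viability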). As to conditions: 18-24 h, measured here: SKBR3 viability, ATP luminescence, at 10 µM. (In general: In Alpha technology, singlet oxygen from a donor bead excites a nearby acceptor bead.)
Experiment [2] addresses Receptor tyrosine-protein kinase erbB-2 (Homo sapiens) (UniProt P04626). The description is as above. The following applies: 18-24 h, at 10 µM, stronger effect = lower value.
Experiment [3] can be described thus: SK-BR-3 cell growth inhibitors, pilot screen, 24 h, human (AID 572;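 active means viability at or below 10% of carrier control in both of two separate runs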;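 further: compound exposure lasted between 18 and 24 h rather than exactly 24 h; 100% = carrier-treated control wells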). As to conditions: SK-BR-3 viability, CellTiter-Glo luminescence, at 10 µM, stronger effect = lower value. On the technique in general: In ATP-based viability assays light output follows the ATP content of the culture.
The nature of experiment [4]: HUVEC growth inhibition – cell-based, human, primary screen (AID 575;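 active means viability at or below 30% in both replicate assays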;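 further: 100% = median of untreated cell wells with 0.1% DMSO on each plate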). The following applies: HUVEC proliferation, CellTiter-Glo luminescence, 72 h; at 10 µM; stronger effect = lower value.
Experiment [5] can be described thus: growth inhibitors of H69AR lung tumor, primary screen, human, duplicate replicates (AID 580;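 active means viability at or under a set limit in both replicates, limit being median viability minus 3 SD, cut at about 48% in these data, passing the limit was not always enough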;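 further: 100% = mean luminescence of untreated wells and 0% = no signal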). As to conditions: H69AR lung tumor cells viability, ATP luminescence, 72 h; at 10 µM; stronger effect = lower value.
Experiment [6] can be described thus: reversal of MRP1-mediated doxorubicin resistance, pilot screen, H69AR cells, doxorubicin co-treatment (AID 601;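 active means viability loss from added drug above about 55%, and viability with drug at most 40%, in both replicates, limit read from the data, passing the limit was not always enough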). The following applies: CellTiter-Glo, 72 h, at 10 µM; for differential viability (reversal): stronger effect = higher value.
Experiment [7] is described as follows: 384-well plate pilot, post-Golgi transport modulator project, inhibition of yeast transport mutant growth (AID 636; in the data active means inhibition above about 31%). As to conditions: absorbance 615 nm, about 18 h, stronger effect = higher value.
Experiment [8] can be described thus: growth suppression of yeast trafficking mutant, preliminary HTS, modulators of trafficking downstream of Golgi apparatus project, 1536-format plate, OD 615 nm (AID 637). As to conditions: yeast transport mutant growth, absorbance 615 nm, 18 h; stronger effect = higher value.
Experiment [9] can be described thus: OD615 S. cerevisiae growth inhibition, permissive medium, pilot counter-assay, permissive growth control for S. cerevisiae lifespan shortening project (AID 705;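 active means growth inhibition above 25% in both replicates, a cutoff set 3 SD above the mean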). The following applies: OD615, 24 h, at 10 µM, stronger effect = higher value.
A short description of experiment [10]: Restrictive medium S. cerevisiae growth inhibition, OD615, pilot screen of yeast lifespan reduction project, restrictive growth control (AID 706;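 active means growth inhibition above a set limit, 3 SD over mean compound inhibition, in both replicates, cut at about 43% in these data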;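 further: modified DeaD lifespan yeast strain shifted to restrictive glucose medium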). As to conditions: OD615, 48 h, at 10 µM, stronger effect = higher value.
Experiment [11] in a line: viability gain of MRP-1-high H69AR cells under doxorubicin, pilot screen, MRP-1 activator project, CellTiter-Glo, duplicate (AID 807;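 active means viability increase at or above a cutoff of the median across tested compounds plus 3 SD, cut at about 8.5% in these data, passing the limit was not always enough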;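 further: compound pretreatment 18-22 h then 72 h combined with doxorubicin; 0% = doxorubicin alone and 100% = vehicle without doxorubicin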). As to conditions: H69AR viability with doxorubicin, CellTiter-Glo luminescence; at 10 µM; stronger effect = higher value.
The nature of experiment [12]: growth suppression of beta-catenin knockout HCT116, pilot screen, human colon tumor cells (AID 823;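 active means cell viability at or below a set limit in both duplicate runs, the limit being the all-compound median minus 4 SD, cut at about 23% in these data, passing the limit was not always enough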;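 further: 0% = wells killed by 20 µM Hyamine and 100% = untreated DMSO cell wells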). The following applies: CellTiter-Glo, 60 h, at 10 µM, stronger effect = lower value.
A short description of experiment [13]: growth suppression of PTEN-deleted HCT116, pilot screen, cell-based, HCT116 clonal line, CellTiter-Glo (AID 824;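 active means viability at or below 27.92% in each of two runs, the all-compound median minus 4 SD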;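 further: 0% = 20 µM Hyamine control and 100% = vehicle cell control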). The following applies: 60 h, at 10 µM, stronger effect = lower value.
Experiment [14] can be described thus: inhibitors of the yeast RAM network, pilot screen, dse1pr::URA3 reporter, 5-FOA selection (AID 869;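 active means inhibition over a set limit, the all-compound mean plus 3 SD, in both replicate runs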;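 further: 0% = DMSO wells with no growth and 100% = 10 µM 1-NA-PP1 with full growth; RAM network block rescues cells from 5-FOA so hits raise OD615 growth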). The following applies: S. cerevisiae dse1pr::URA3 5-FOA growth, OD615, 2 d; at 10 µM; stronger effect = higher value; strain carries analog-sensitive mutant Cbk1 kinase.
A short description of experiment [15]: RAM signaling pathway blockade in yeast – S. cerevisiae, Pdr1DBD-CYC8 efflux-inhibited sensitized strain, primary screen (AID 1298;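 active means RAM network inhibition above 8.4% in each of two replicates, 3 SD over the compound average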;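 further: 0% = DMSO untreated cells without growth and 100% = 10 µM 1-NA-PP1 full growth; higher means more yeast growth rescued from 5-FOA killing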). As to conditions: S. cerevisiae cbk1-as DSE1-URA3 strain, 5-FOA growth OD615, 2 d; at 50 µM; stronger effect = higher value.
Setting [16] is: H69AR cells + 2 uM doxorubicin, measured here: viability with 2 uM doxorubicin, stronger effect = lower value.
Where [17] appears, read: H69AR cells, compound alone cytotoxicity.

Inconclusive results are not listed. The source made the active and inactive calls. Unless noted, no stated cut-off is given here; in the data, active means inhibition above about 30%; inactive means the rest.

Chain of Receptor tyrosine-protein kinase erbB-2 (Homo sapiens) (P04626 whole entry, looked up): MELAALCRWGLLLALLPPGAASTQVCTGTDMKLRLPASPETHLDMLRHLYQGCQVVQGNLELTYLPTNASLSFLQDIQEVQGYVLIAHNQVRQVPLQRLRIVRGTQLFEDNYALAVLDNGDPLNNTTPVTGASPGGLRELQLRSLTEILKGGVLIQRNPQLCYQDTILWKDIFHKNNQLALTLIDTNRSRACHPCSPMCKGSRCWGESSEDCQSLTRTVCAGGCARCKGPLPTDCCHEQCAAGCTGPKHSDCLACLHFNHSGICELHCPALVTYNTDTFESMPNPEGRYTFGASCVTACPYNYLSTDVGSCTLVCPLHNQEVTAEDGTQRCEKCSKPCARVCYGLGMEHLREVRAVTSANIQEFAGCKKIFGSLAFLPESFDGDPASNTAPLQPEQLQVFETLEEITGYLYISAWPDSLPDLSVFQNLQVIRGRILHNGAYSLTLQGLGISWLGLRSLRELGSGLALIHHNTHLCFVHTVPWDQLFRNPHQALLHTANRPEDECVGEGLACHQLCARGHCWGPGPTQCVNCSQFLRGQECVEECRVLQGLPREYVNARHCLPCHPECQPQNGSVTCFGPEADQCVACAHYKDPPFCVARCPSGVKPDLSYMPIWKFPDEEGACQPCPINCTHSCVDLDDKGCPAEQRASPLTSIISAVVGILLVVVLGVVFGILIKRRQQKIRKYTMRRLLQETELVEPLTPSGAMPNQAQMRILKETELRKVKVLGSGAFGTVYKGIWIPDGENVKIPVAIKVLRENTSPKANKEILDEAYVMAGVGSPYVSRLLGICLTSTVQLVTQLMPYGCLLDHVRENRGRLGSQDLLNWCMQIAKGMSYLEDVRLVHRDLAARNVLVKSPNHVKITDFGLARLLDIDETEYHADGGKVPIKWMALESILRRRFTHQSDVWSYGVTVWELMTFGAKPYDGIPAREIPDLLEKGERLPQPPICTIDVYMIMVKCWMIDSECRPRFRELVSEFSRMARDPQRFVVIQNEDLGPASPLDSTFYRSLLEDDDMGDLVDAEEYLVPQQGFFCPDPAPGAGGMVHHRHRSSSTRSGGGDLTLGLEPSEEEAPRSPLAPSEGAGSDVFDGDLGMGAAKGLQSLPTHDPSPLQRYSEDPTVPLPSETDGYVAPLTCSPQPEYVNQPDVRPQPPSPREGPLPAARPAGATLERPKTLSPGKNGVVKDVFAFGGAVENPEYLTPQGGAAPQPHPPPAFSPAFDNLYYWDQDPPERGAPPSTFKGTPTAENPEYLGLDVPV

The term viability denotes a read-out of living cells in per cent, often relative to untreated cells. What is called inhibition is the change of the read-out against control, counted positive when it falls. Take `Cc1cccc(-n2ncc3c(N(CCO)CCO)ncnc32)c1`: the viability in experiment [1] was 97%; in experiment [3], 97% (inactive); in experiment [4] it was 78.7% (inactive); in [5], 90% (inactive); in experiment [6] (setting [16]), 78.7%; in experiment [6] (setting [17]), 90%. Besides, the viability is 94.9% (inactive) in experiment [12] and 101% (inactive) in experiment [13]. Besides, in experiment [2], the Her2 level is 91.5% (inactive). Moreover, the differential viability (reversal) in experiment [6] (H69AR cells + 2 uM doxorubicin) was 11.3% (inactive). Further, the inhibition in experiment [7] was -5.2% (inactive); in experiment [8], -1.97% (inactive); in experiment [14], 2.43% (inactive). Moreover, the results for the growth inhibition in [9] and in experiment [10] were -0.18% (inactive) and 0.945% (inactive), respectively. In experiment [11], the viability increase is -1.41% (inactive). Besides, in experiment [15], the RAM network inhibition was -0.31% (inactive).
For the molecule `COc1ccc(S(=O)(=O)Nc2ccc(F)c(Cl)c2)cc1OC`, the viability is 97.5% in experiment [1]; 97.5% (inactive) in experiment [3]; 106% (inactive) in [4]; 96.6% (inactive) in experiment [5]; 92.3% in experiment [6] (setting [16]); 96.6% in experiment [6] (setting [17]). For the same molecule, the viability in [12] was 86.3% (inactive); in [13], 87.6% (inactive). The Her2 level in experiment [2] was 93.5% (inactive). Further, in experiment [6] (H69AR cells + 2 uM doxorubicin), the differential viability (reversal) is 4.3% (inactive). In addition, the inhibition in [7] was -2.21% (inactive); in experiment [8], -10.2% (inactive); in [14] it was 0.595% (inactive). In addition, the growth inhibition in [9] was -15.3% (inactive); in [10], 4.31% (inactive). Also, in experiment [11], the viability increase is -1.4% (inactive). Further, the RAM network inhibition in experiment [15] was 1.81% (inactive).
For `Nc1nc2n(n1)C(c1cccc(Br)c1)CC(c1ccccc1)N2` (stereo not drawn), the viability in experiment [1] was 93.5%; in experiment [3], 93.5% (inactive); in experiment [4] it was 82% (inactive); in [5], 88.8% (inactive); in [6] (setting [16]) it was 98.7%; in experiment [6] (setting [17]), 88.8%. The viability is 97.1% (inactive) in [12] and 86% (inactive) in experiment [13]. The Her2 level in experiment [2] was 103% (inactive). The differential viability (reversal) in experiment [6] (H69AR cells + 2 uM doxorubicin) is -9.83% (inactive). The inhibition is -3.33% (inactive) in experiment [7], 0.83% (inactive) in experiment [8] and 1.22% (inactive) in experiment [14]. Besides, the growth inhibition is -6.41% (inactive) in experiment [9] and 12.7% (inactive) in experiment [10]. Besides, the viability increase in experiment [11] was -1.81% (inactive). In addition, in [15], the RAM network inhibition is 12.1% (inactive).
Regarding `CC1Cc2nc(SCC(=O)Nc3ccc4c(c3)OCO4)n(-c3ccc(F)cc3)c(=O)c2S1` (stereo not drawn), the viability in [1] was 90.5%; in [3] it was 90.5% (inactive); in experiment [4], 79.2% (inactive); in [5], 89.2% (inactive); in [6] (setting [16]) it was 87.1%; in experiment [6] (setting [17]) it was 89.2%. The viability in experiment [12] was 93.6% (inactive); in experiment [13], 86.7% (inactive). Moreover, in [2], the Her2 level was 98% (inactive). Besides, the differential viability (reversal) in experiment [6] (H69AR cells + 2 uM doxorubicin) was 2.12% (inactive). Also, the inhibition in [7] is -5.87% (inactive); in experiment [8], 9.33% (inactive); in experiment [14], 2% (inactive). Moreover, the values for the growth inhibition in experiment [9] and in experiment [10] were -7.17% (inactive) and 5.03% (inactive), respectively. Also, the viability increase in experiment [11] is -2.53% (inactive). For the same molecule, the RAM network inhibition in experiment [15] is 6.73% (inactive).
In the case of `COC(=O)CCC(=O)Nc1ccc(OC)cc1`, the viability is 104% in experiment [1]; 104% (inactive) in [3]; 121% (inactive) in experiment [4]; 85.1% (inactive) in experiment [5]; 98.3% in experiment [6] (setting [16]); 85.1% in experiment [6] (setting [17]). Moreover, the viability in [12] is 98.6% (inactive); in experiment [13], 101% (inactive). In addition, the Her2 level in experiment [2] is 84% (inactive). In [6] (H69AR cells + 2 uM doxorubicin), the differential viability (reversal) was -13.2% (inactive). The inhibition in experiment [7] was -6.22% (inactive); in experiment [8] it was 0.98% (inactive); in experiment [14], 0.605% (inactive). For the same molecule, the results for the growth inhibition in experiment [9] and in experiment [10] were -2.88% (inactive) and -6.16% (inactive), respectively. Besides, the viability increase in [11] is -1.06% (inactive). Moreover, the RAM network inhibition in experiment [15] is 2.52% (inactive).
As to `CC(=O)NCc1nc2ccccc2n1C(C)C`, the viability is 104% in [1]; 104% (inactive) in [3]; 84.2% (inactive) in experiment [4]; 92.3% (inactive) in experiment [5]; 82.3% in experiment [6] (setting [16]); 92.3% in experiment [6] (setting [17]). Besides, the values for the viability in [12] and in [13] were 105% (inactive) and 95.5% (inactive), respectively. For the same molecule, in experiment [2], the Her2 level is 108% (inactive). Further, the differential viability (reversal) in experiment [6] (H69AR cells + 2 uM doxorubicin) is 10% (inactive). Besides, the inhibition in [7] was -4.93% (inactive); in experiment [8], -4.83% (inactive); in experiment [14] it was 0.84% (inactive). Also, the growth inhibition is -13.7% (inactive) in experiment [9] and -29.9% (inactive) in experiment [10]. For the same molecule, the viability increase in experiment [11] is -0.81% (inactive). Also, the RAM network inhibition in experiment [15] was 3.6% (inactive).
Turning to `CCn1cc(SCC(=O)NCC2CCCO2)c2ccccc21` (stereo not drawn), the viability in [1] was 88%; in experiment [3], 88% (inactive); in experiment [4] it was 102% (inactive); in experiment [5], 85.5% (inactive); in experiment [6] (setting [16]) it was 94.9%; in experiment [6] (setting [17]), 85.5%. Moreover, the results for the viability in [12] and in experiment [13] were 94.8% (inactive) and 99.9% (inactive), respectively. In addition, in experiment [2], the Her2 level was 93.5% (inactive). Moreover, in [6] (H69AR cells + 2 uM doxorubicin), the differential viability (reversal) was -9.37% (inactive). The inhibition is -4.67% (inactive) in [7], -0.5% (inactive) in experiment [8] and 1.44% (inactive) in experiment [14]. The growth inhibition in experiment [9] was 4.53% (inactive); in [10] it was -6.71% (inactive). Also, the viability increase in experiment [11] was -1.64% (inactive). In addition, the RAM network inhibition in [15] was 4.96% (inactive).
As to `COCCNC(=O)CN(C)S(=O)(=O)c1ccc(Br)cc1`, the viability is 113% in experiment [1]; 113% (inactive) in experiment [3]; 97.5% (inactive) in experiment [4]; 104% (inactive) in experiment [5]; 98.2% in experiment [6] (setting [16]); 104% in experiment [6] (setting [17]). For the same molecule, the viability was 98.7% (inactive) in [12] and 98.4% (inactive) in experiment [13]. For the same molecule, the Her2 level in experiment [2] is 98% (inactive). Also, in experiment [6] (H69AR cells + 2 uM doxorubicin), the differential viability (reversal) is 5.54% (inactive). The figures for the inhibition in [7], in [8] and in [14] were -6.27% (inactive), -3.23% (inactive) and 0.87% (inactive), respectively. Further, the growth inhibition is -11.6% (inactive) in experiment [9] and -5.76% (inactive) in [10]. The viability increase in [11] is -2.09% (inactive). In addition, the RAM network inhibition in experiment [15] is 3.01% (inactive).
Turning to `Cc1ccccc1OCc1nnc2n1CC(C)S2` (stereo not drawn), the viability in experiment [1] was 99%; in experiment [3], 99% (inactive); in experiment [4], 88.6% (inactive); in experiment [5], 92.3% (inactive); in experiment [6] (setting [16]), 90.9%; in experiment [6] (setting [17]), 92.3%. Further, the results for the viability in experiment [12] and in experiment [13] were 97.8% (inactive) and 95.3% (inactive), respectively. In addition, in [2], the Her2 level was 95% (inactive). Moreover, the differential viability (reversal) in experiment [6] (H69AR cells + 2 uM doxorubicin) was 1.37% (inactive). The inhibition was -4.27% (inactive) in experiment [7], -2% (inactive) in experiment [8] and 0.795% (inactive) in [14]. Besides, the growth inhibition in experiment [9] is 3.34% (inactive); in [10] it was 16.6% (inactive). The viability increase in experiment [11] was 0.12% (inactive). Further, in experiment [15], the RAM network inhibition is -0.06% (inactive).
